Measurements: PubChem BioAssay (Tox21)
“And” between values parts separate entries of the source, which are not always exact repeats. Identical values can stand only once. Records with an inconclusive call do not appear. A call without a number means that no potency is given here. More than one record can exist for a structure, and the calls need not agree. The source made the active and inactive calls. Unless noted, the call rests on the fitted dose curve; in most records, active means well fitted curve in the direction sought with a large enough effect in the repeat runs; inconclusive means weak or mixed curves; inactive means no such curve, though single readings can be large; an effect the other way counts as inactive or inconclusive.

Tests used:
[1] = qHTS assay to identify small molecule agonists of the vitamin D receptor (VDR) signaling pathway - cell viability counter screen (AID 743224); further: nearly all actives have a fitted effect of over 50% in size; further: potency means the concentration at half of the fitted maximal effect
How it was run: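 Plated VDR-bla cells (4 h, 37C) received compound, incubated 16 h, then LiveBLAzer substrate 2 h RT; CellTiter-Glo added afterwards, luminescence read at 30 min.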

[2] = qHTS assay to identify small molecule antagonists of the vitamin D receptor (VDR) signaling pathway - cell viability counter screen (AID 743225); further: nearly all actives have a fitted effect of over 50% in size; further: potency means the concentration at half of the fitted maximal effect
How it was run: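 Cells (VDR-UAS-bla HEK 293T) are plated, rested 4 h at 37C, dosed with compound and 3 nM final 1-alpha,25-dihydroxy vitamin D3, and incubated 16 h. Viability is taken from CellTiter-Glo luminescence in the reporter wells.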

[3] = qHTS assay to identify small molecule agonists of the NFkB signaling pathway (AID 1159509; active means well fitted curve in the direction sought with a large enough effect in the signal ratio in the repeat runs, not every such curve was filed as active; the % refers to the signal ratio; further: series mostly up to about 61 µM)
How it was run: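 NFkB-bla ME-180 cells with a beta-lactamase reporter under an NF-kB response element were plated overnight, treated with compounds in DMSO for 5 hr at 37 C, then loaded with FRET substrate for 1.5 hr at room temperature.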

[4] = qHTS assay to identify small molecule agonists of the endoplasmic reticulum stress response signaling pathway (AID 1159516; active means well fitted activation curve with a large enough effect in the signal ratio in the repeat runs, not every such curve was filed as active; the % refers to the signal ratio)
How it was run: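 An ESRE-bla HeLa cell assay: compounds were pin-transferred from DMSO onto overnight-plated cells and left 5 hr at 37 C. Substrate was then loaded for 2 hr at room temperature before reading fluorescence at 460 nm and 530 nm.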

[5] = qHTS assay to identify small molecule agonists of the endoplasmic reticulum stress response signaling pathway - cell viability counter screen (AID 1159517; calls by dose curve; further: nearly all actives have a fitted effect of over 50% in size; further: potency means the concentration at half of the fitted maximal effect)
How it was run: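 Counter-screen wells were identical to the reporter wells. Cells were plated at 1,500 per well and dosed for 5 hr, then read for luminescence 30 min after CellTiter-Glo addition.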

[6] = target: Nuclear receptor ROR-gamma (Homo sapiens) (UniProt P51449); test: qHTS assay to identify small molecule antagonists of the retinoid-related orphan receptor gamma (ROR-gamma) signaling pathway (AID 1159521; further: nearly all actives have a fitted effect of over 50% in size; further: potency means the concentration at half of the fitted maximal effect)
How it was run: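 RORγ antagonism is scored from reduced reporter luminescence in Tet-on CHO cells. Induction used 1 uM final doxycycline hyclate for 16 h at 37 C, following a 2 h compound exposure.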

[7] = qHTS assay to identify small molecule agonists of the AP-1 signaling pathway - cell viability counter screen (AID 1159525; calls by dose curve; further: nearly all actives have a fitted effect of over 55% in size)
How it was run: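 AP-1-bla ME-180 cells in Opti-MEM with 0.5% dialyzed FBS, compound exposure 5 h at 37 C in 15-point titration. Viability read in the same wells as ATP content by CellTiter-Glo luminescence, normalised to tetra-n-octylammonium bromide and DMSO controls.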

[8] = qHTS assay to identify small molecule agonists of the AP-1 signaling pathway (AID 1159526; calls by dose curve; further: potency means the concentration at half of the fitted maximal effect)
[9] = target: Retinoic acid receptor RXR-alpha (Homo sapiens) (UniProt P19793); test: qHTS assay to identify small molecule agonists of the RXR signaling pathway (AID 1159527; calls by dose curve; further: nearly all actives have a fitted effect of over 35% in size)
How it was run: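 qHTS of the Tox21 10K library in GeneBLAzer RXR-alpha HEK 293T cells carrying a beta-lactamase reporter […]; 16 hr treatment, 9-cis retinoic acid as agonist control, FRET read-out.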

[10] = qHTS assay to identify small molecule agonists of the RXR signaling pathway - cell viability counter screen (AID 1159529); further: nearly all actives have a fitted effect of over 50% in size; further: potency means the concentration at half of the fitted maximal effect
How it was run: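 Cell viability is measured by CellTiter-Glo luminescence, 30 min at room temperature, in wells already read for beta-lactamase. Engineered HEK 293T cells (RXR-alpha-UAS-bla) are dosed 16 hr at 37 C. Tetraoctyl ammonium bromide serves as positive control.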

[11] = qHTS assay to identify small molecule antagonists of the retinoid acid receptor (RAR) signaling pathway - cell viability counter screen (AID 1159551); further: nearly all actives have a fitted effect of over 35% in size; further: potency means the concentration at half of the fitted maximal effect
How it was run: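 Retinol-stimulated (1 uM final) C3RL4 cells, compound 6 h, 37 C; readout CellTiter-Glo luminescence (ATP) after 30 min RT incubation.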

[12] = qHTS assay to identify small molecule antagonists of the retinoic acid receptor (RAR) signaling pathway (AID 1159552; further: nearly all actives have a fitted effect of over 50% in size; further: potency means the concentration at half of the fitted maximal effect)
How it was run: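 Quantitative HTS in C3RL4 RARE-luciferase reporter cells. Compounds were added with 1 uM (final) retinol; luminescence was read after 6 hr.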

[13] = qHTS assay to identify small molecule antagonists of the retinoid-related orphan receptor gamma (ROR-gamma) signaling pathway - cell viability counter screen (AID 1159520); further: nearly all actives have a fitted effect of over 50% in size
How it was run: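 Tet-on ROR gamma CHO cells were given compounds for 2 hr, then doxycycline hyclate at 1 uM final, and incubated 16 hr at 37 C. Viability was measured as ATP content by CellTiter-Glo luminescence.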

[14] = qHTS assay to identify small molecule agonists of the retinoic acid receptor (RAR) signaling pathway (AID 1159553); further: potency means the concentration at half of the fitted maximal effect
How it was run: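 Reporter readout comes from luciferase under RARE control in C3RL4 cells; compound exposure lasts 6 hr at 37 C in 5% CO2, and luminescence is recorded following a 30 min room-temperature incubation with reagent.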

[15] = qHTS assay to identify small molecule antagonists of the estrogen related receptor (ERR) signaling pathway - cell viability counter screen (AID 1224818);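 further: series mostly up to about 46 µM; viability measured after 17.5 h of compound exposure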
How it was run: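 After a 6 h pre-incubation, ERR cells were dosed by pin tool with compounds, positive/negative controls or DMSO alone. Following 17.5 h at 37 C and 30 min with CellTiter-Fluor, fluorescence was recorded.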

[16] = qHTS assay to identify small molecule antagonists of the estrogen related receptor (ERR) signaling pathway (AID 1224819)
How it was run: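 Luminescence readout (One-Glo, 30 min, RT) of ERR cell line after 18 h compound exposure at 37 C; cells seeded 2,000/well, pre-incubated 6 h, compounds pinned from DMSO stocks.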

[17] = qHTS assay to identify small molecule agonists of the estrogen related receptor (ERR) signaling pathway (AID 1224820)
How it was run: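 ERR reporter cells (NTP line) plated 2,000/well, incubated 6 h at 37 C/5% CO2, then pinned with compounds in DMSO and held 18 h at 37 C. One-Glo added; luminescence read after 30 min at room temperature.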

[18] = test system: estrogen-related receptor alpha (ERRalpha) with PGC-1alpha coactivator, human; test: qHTS assay to identify small molecule antagonists of the estrogen related receptor signaling pathway with the pleiotropic PPARgamma coactivator (PGC) (AID 1224821; calls by dose curve)
How it was run: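 Cells engineered for PGC/ERR signalling (line from NTP) were plated 6 h at 37 C/5% CO2, then exposed to DMSO-dissolved compound for 18 h at 37 C. Luciferase activity was read by One-Glo luminescence after 30 min at room temperature.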

Retinoic acid receptor RXR-alpha (Homo sapiens), sequence (P19793 whole entry, looked up): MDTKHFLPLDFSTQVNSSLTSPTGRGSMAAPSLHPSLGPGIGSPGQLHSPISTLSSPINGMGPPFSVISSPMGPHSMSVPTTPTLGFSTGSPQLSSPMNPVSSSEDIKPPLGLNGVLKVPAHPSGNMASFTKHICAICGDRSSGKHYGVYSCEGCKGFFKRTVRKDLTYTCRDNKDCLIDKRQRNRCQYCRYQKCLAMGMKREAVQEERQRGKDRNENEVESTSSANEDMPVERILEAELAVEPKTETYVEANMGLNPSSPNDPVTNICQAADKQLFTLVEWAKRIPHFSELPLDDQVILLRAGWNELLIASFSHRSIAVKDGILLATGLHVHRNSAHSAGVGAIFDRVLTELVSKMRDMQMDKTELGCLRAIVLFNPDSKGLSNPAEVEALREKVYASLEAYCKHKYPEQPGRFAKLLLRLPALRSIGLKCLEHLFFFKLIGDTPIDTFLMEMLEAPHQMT

Row | Structure (SMILES) | Potency [1] | Potency [2] | outcome [3] | outcome [4] | Potency [5] | Potency [6] | Potency [7] | Potency [8] | Potency [9] | Potency [10] | Potency [11] | Potency [12] | Potency [13] | Potency [14] | outcome [15] | Potency [16] | Potency [17] | Potency [18]
1 | CCCCCCCCCCCCN | inactive and 49 µM (active) | inactive and 54.9 µM (active) | inactive | inactive | 11.1 µM (active) and 21.9 µM (active) and 19.8 µM (active) | inactive | inactive | inactive | inactive | 21.9 µM (active) and inactive | inactive and 68.6 µM (active) | – | – | – | – | – | – | –
2 | CCC(=O)O | inactive | inactive | inactive | inactive | inactive | inactive | inactive | inactive | inactive | – | inactive | inactive | – | – | – | – | – | –
3 | CCCCCC/C=C/CCCCCCCC(=O)O | inactive | inactive | inactive | inactive | inactive | inactive | inactive | inactive | inactive | inactive | inactive | inactive | inactive | inactive | – | – | – | –
4 | CCCCCCOC(C)=O | inactive | inactive | inactive | inactive | inactive | – | inactive | inactive | inactive | inactive | inactive | – | inactive | – | – | – | – | –
5 | Cc1ccc(C)c(C)c1 | inactive | inactive | inactive | inactive | inactive | inactive | inactive | inactive | inactive | inactive | inactive | inactive | – | inactive | – | – | – | –
6 | CNC[C@H](O)[C@@H](O)[C@H](O)[C@H](O)CO | inactive | inactive | inactive | inactive | inactive | inactive | inactive | inactive | inactive | inactive | inactive | inactive | inactive | inactive | – | – | – | –
7 | NC(=O)/N=N/C(N)=O | inactive | inactive | inactive | inactive | inactive | inactive | inactive | inactive | inactive | inactive | inactive | inactive | – | inactive | – | – | – | –
8 | CC1Cc2ccccc2N1NC(=O)c1ccc(Cl)c(S(N)(=O)=O)c1 (stereo not drawn) | inactive | inactive | inactive | inactive | inactive | inactive | inactive | inactive | inactive | inactive | inactive | inactive | inactive | inactive | – | – | – | –
9 | CN(CCOc1ccc(CC2SC(=O)NC2=O)cc1)c1ccccn1 (stereo not drawn) | – | – | inactive | inactive | inactive | inactive | inactive | inactive | – | inactive | inactive | – | inactive | – | – | – | – | –
10 | CCOC(=O)[C@H](CCc1ccccc1)N[C@@H](C)C(=O)N1Cc2ccccc2C[C@H]1C(=O)O | inactive | inactive | inactive | inactive | inactive | inactive | inactive | inactive and 26.8 µM (active) | inactive | – | inactive | inactive | – | inactive | – | – | – | –
11 | CCCCC(CC)COC(=O)/C=C\C(=O)OCC(CC)CCCC (stereo not drawn) | inactive | inactive | inactive | inactive | inactive | inactive | inactive | inactive | inactive | inactive | inactive | inactive | – | inactive | – | – | – | –
12 | C/C=C(C)/C=C/C=C(C)C | inactive | inactive | inactive | inactive | inactive | – | inactive | – | inactive | – | inactive | – | – | – | – | – | – | –
13 | CC#C[C@]1(O)CC[C@H]2[C@@H]3CCC4=CC(=O)CCC4=C3[C@@H](c3ccc(N(C)C)cc3)C[C@@]21C | inactive | inactive | inactive | inactive | inactive | 30.6 µM (active) and 26.6 µM (active) | inactive | inactive | – | – | inactive | 27.3 µM (active) and 26.6 µM (active) | – | – | inactive | 22 µM (active) | inactive | 21.1 µM (active)
14 | CN(C)c1ccc(C(=N)c2ccc(N(C)C)cc2)cc1 | – | inactive | inactive | inactive | inactive | 21.4 µM (active) and 20.9 µM (active) | inactive | inactive | – | inactive | – | inactive | – | 41.6 µM (active) | – | – | – | –
15 | C=C(C)C(=O)OCCC[Si](OC)(OC)OC | inactive | inactive | inactive | inactive | inactive | inactive | inactive | inactive | inactive | inactive | inactive | inactive | inactive | inactive | – | – | – | –
16 | CC[Si](OC(C)=O)(OC(C)=O)OC(C)=O | inactive | inactive | inactive | inactive | inactive | inactive | inactive | inactive | inactive | – | inactive | – | inactive | – | – | – | – | –
17 | CC(C)n1c(/C=C/[C@@H](O)C[C@@H](O)CC(=O)O)c(-c2ccc(F)cc2)c2ccccc21 | inactive | inactive | inactive | inactive | inactive | 486 nM (active) and 168 nM (active) | inactive | inactive | inactive | – | inactive | – | – | – | – | – | – | –
18 | O=C(c1ccc(O)cc1)c1ccc(O)cc1O | inactive | inactive | inactive | inactive | inactive | inactive | inactive | inactive | – | – | – | inactive | inactive | inactive | – | – | – | –
